Measurements taken from ChEMBL document CHEMBL2218924, “A broad activity screen in support of a chemogenomic map for kinase signalling research and drug discovery” (Biochem J, 2013).

target: Tyrosine-protein kinase Lyn (Homo sapiens) (UniProt P07948); conditions: at 10 µM
Sequence (P07948 2-512 limits assumed): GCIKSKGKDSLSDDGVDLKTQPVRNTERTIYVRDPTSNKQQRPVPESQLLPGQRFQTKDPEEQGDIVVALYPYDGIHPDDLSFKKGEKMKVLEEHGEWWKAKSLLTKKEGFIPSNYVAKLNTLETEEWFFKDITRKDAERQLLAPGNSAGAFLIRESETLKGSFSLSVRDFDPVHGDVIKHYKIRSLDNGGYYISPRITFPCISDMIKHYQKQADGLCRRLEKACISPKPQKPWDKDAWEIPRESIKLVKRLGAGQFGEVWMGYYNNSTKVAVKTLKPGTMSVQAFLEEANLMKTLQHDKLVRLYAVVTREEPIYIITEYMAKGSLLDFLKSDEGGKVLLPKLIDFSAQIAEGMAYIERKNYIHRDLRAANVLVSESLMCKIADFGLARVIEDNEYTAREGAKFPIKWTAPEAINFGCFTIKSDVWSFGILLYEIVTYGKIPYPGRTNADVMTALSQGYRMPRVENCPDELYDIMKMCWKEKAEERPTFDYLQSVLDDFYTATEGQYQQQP

With `CCN1/C(=C/C(C)=O)Sc2ccc(OC)cc21` as the molecule, how does the residual activity read?
The residual activity was 37%.

For `N#C/C(=C1/Nc2ccccc2S1)c1ccnc(NCCc2cccnc2)n1`, which residual activity is on record?
The residual activity was 15%.

How did the residual activity turn out when `N#Cc1c(NC(=O)c2cccc3ccccc23)sc2c1CCCC2` was run?
Its residual activity is 62%.

`CN(C)S(=O)(=O)c1ccc2c(c1)/C(=C/c1cc3c([nH]1)CCCC3)C(=O)N2` was tested. Which residual activity did it give?
The residual activity was 0%.

How did the residual activity turn out when `O=C1Cc2c([nH]c3ccc(Br)cc23)-c2ccccc2N1` was run?
The residual activity was 1%.

Which residual activity does the source give for `O=c1cc(N2CCOCC2)oc2c(-c3ccccc3)cccc12` here?
The residual activity was 74%.

How did the residual activity turn out when `Nc1nccc(-c2c(-c3ccc(F)cc3)ncn2C2CCNCC2)n1` was run?
The residual activity was 6%.

Which residual activity does the source give for `CC(C)[C@H](CO)Nc1nc(Nc2cc(N)cc(Cl)c2)c2ncn(C(C)C)c2n1` here?
Its residual activity is -1%.

For `O=S(=O)(NCCNC/C=C/c1ccc(Br)cc1)c1cccc2cnccc12`, which residual activity is on record?
Its residual activity is 49%.

How did the residual activity turn out when `Nc1n[nH]c2nc3ccccc3nc12` was run?
The residual activity was 67%.

`Cn1sc(=O)n(Cc2ccccc2)c1=O` was tested. Which residual activity did it give?
Its residual activity is 92%.

How did the residual activity turn out when `CCOc1nc(NC(=O)Cc2cc(OC)ccc2OC)cc(N)c1C#N` was run?
Its residual activity is 59%.

With `O=C1Cc2c([nH]c3ccc([N+](=O)[O-])cc23)-c2ccccc2N1` as the molecule, how does the residual activity read?
Its residual activity is 5%.

For `O=C(Nc1nc2ccccc2n1CCN1CCOCC1)c1cccc([N+](=O)[O-])c1`, which residual activity is on record?
Its residual activity is 87%.

How did the residual activity turn out when `Nc1ncnc2c1cnn2-c1ccccc1` was run?
Its residual activity is 82%.

With `Fc1ccc(-c2nc3n(c2-c2ccncc2)CCS3)cc1` as the molecule, how does the residual activity read?
Its residual activity is 74%.

`Cc1cc(C)c(/C=C2\C(=O)Nc3ccccc32)[nH]1` was tested. Which residual activity did it give?
The residual activity was 8%.

Which residual activity does the source give for `Cn1c2ccccc2c2c3c(c4c5ccccc5n(CCC#N)c4c21)CNC3=O` here?
Its residual activity is 9%.

Which residual activity does the source give for `CCOC(=O)c1c(C)[nH]c(/C=C2\C(=O)Nc3ccccc32)c1C` here?
The residual activity was 26%.
